High-throughput results from PubChem.
HCMV antiviral = blocks human cytomegalovirus replication | HFF cells, HCMV-luciferase reporter, 72 h; hits give low values | activity change, negative = inhibition, % at 57.5 µM | 410,000 tested, 4.5% active; in the data active = activity change below about -60%; inconclusive = no clear call, values can overlap the other calls; inactive = above about -39%; note: % is set by controls: 0 for no effect and ±100 for the full control effect
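Two-dose cell screen: HFF monolayers treated with compounds and infected with luciferase-expressing HCMV at 1 PFU/cell, 72 h at 37C, then lysed for luciferase measurement.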
Pf growth 48h = P. falciparum growth inhibition at 48 hours (one generation); 310,000 tested, 5.9% active; Potency, µM (highest dose often 28.7 µM), for inactives: at the highest dose activity change, negative = inhibition, usual class: inhibitors; P. falciparum luciferase growth in erythrocytes, 48 h; AID 504832; note: potency is the fitted concentration of half-maximal effect; % is set by controls: 0 for no effect and ±100 for the full control effect
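Parasite viability was followed by luminescence of a genomically integrated firefly luciferase. Cultures held 0.1% parasitemia at 2% hematocrit (final), incubated under 5% CO2 at 37 C.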
HCV inh = blocks hepatitis C virus; Huh7.5.1 HCVcc-Cre infection, luciferase reporter, 44 h; 340,000 tested, 3.4% active; Potency, µM (titrated, usually from 41.8 µM), for the others: at the top dose activity change, negative = inhibition, usual class: inhibitors; AID 651820; note: potency is the fitted concentration of half-maximal effect; % is set by controls: 0 for no effect and ±100 for the full control effect
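Whole-lifecycle infectious HCVcc-Cre system; cells 1,000/well, compound then virus (~0.5 moi) added 4 h after plating, 44 h culture. Luciferase read 15 sec following 15 min substrate incubation, room temp.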
SARS PLpro yeast = blocks SARS-CoV papain-like protease in a yeast assay; S. cerevisiae expressing SARS-CoV PLpro, growth rescue; Potency, µM (top dose mostly 32.9 µM), for inactives: at the highest dose activity, positive = growth rescue, hits mostly activators; 330,000 tested, 0.19% active; AID 485353; calls by dose curve; note: potency is the fitted concentration of half-maximal effect; 0% is about no effect; nearly all actives have a fitted effect of over 55% in size
Pf growth 96h = P. falciparum growth inhibition at 96 hour, primary screen for plastid delayed-death inhibitors. P. falciparum luciferase reporter growth, 96 h. Potency, µM (series often up to 28.7 µM), for the others: at the top dose activity change, negative = inhibition, most hits filed as inhibitors. 320,000 tested, 6.9% active. AID 504834; note: potency is the fitted concentration of half-maximal effect; % is set by controls: 0 for no effect and ±100 for the full control effect
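Readout is luminescence from an integrated firefly luciferase in P. falciparum. Red cells, 2% hematocrit and 0.05% parasitemia final, were cultured with compound through two parasite generations (96 hours) at 37 C, 5% CO2.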
Sm TGR block = S. mansoni TGR enzyme inhibition. Q962Y6. purified TGR, DTNB reduction, TNB absorbance 405 nm. Potency, µM (series often up to 114 µM), inactives show top-dose activity change, negative = inhibition, actives largely listed as inhibitors. 360,000 tested, 3% active. AID 485364; note: potency is the fitted concentration of half-maximal effect; % is set by controls: 0 for no effect and ±100 for the full control effect; nearly all actives have a fitted effect of over 60% in size
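First, TGR (20 nM dispensed) and NADPH were mixed with compound. Second, a 15 min room-temperature incubation followed. Third, further NADPH and then DTNB were added to start the reaction. Finally, TNB absorbance was monitored kinetically.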
* marks the source's active call; other numbers are inactive results; ? = inconclusive; . = no result shown; ! = repeats disagree; [ ] = another dose, or the depositor's remark. This is a sample that favours compounds with a hit; in the whole collection about 15% have one here. Unless noted, calls come from the whole dose curve; as a rule, active = well fitted curve in the direction sought with a large enough effect; inconclusive = small, poorly fitted or top-dose-only effect, or another doubt; inactive = no such curve, though single readings can be large; an effect the other way counts as inactive or inconclusive.

SMILES	HCMV antiviral	Pf growth 48h	HCV inh	SARS PLpro yeast	Pf growth 96h	Sm TGR block
CC(CN1CCN(Cc2ccccc2)CC1)c1ccccc1 (stereo unspecified)	32	-29%	14%	-8%	-16%	0%
CCOC(=O)C1=C(c2ccccc2)NC(SC)=C(C#N)C1c1ccco1 (stereo unspecified)	36	?	?	4%	-5%	35µM*
COc1ccc(N(CC(=O)Nc2cccc(C(C)=O)c2)S(=O)(=O)c2ccccc2)c(OC)c1	-29	.	.	.	.	-1%
O=C(COc1ccc(Br)cc1CO)Nc1ccccc1	24	18%	16µM*	-4%	67%	4%
O=C(COc1ccc(S(=O)(=O)N2CCCC2)cc1Cl)NC1CCCC1	47	9.3µM*	-6%	8%	.	4%
CN(CCCNC(=O)c1cc2c(=O)n(C)c3ccccc3c2s1)Cc1ccccc1	11	.	.	.	.	-29%
CCC(C)(NC(=O)c1ccc2c(c1)OCO2)C(=O)NC1CCCCC1 (stereo unspecified)	-18	0%	4%	-6%	-23%	-3%
O=C(CCC(=O)N1CCCCC1)Nc1ccc(Cl)c(Cl)c1	-4	13%	5%	-5%	12µM*	-23%
Nc1ccc2ccc(NS(=O)(=O)N3CCCCC3)cc2c1	7	.	.	.	.	.
COc1ccc(C2NC(C(=O)O)Cc3c2[nH]c2ccccc32)cc1CN1CCN(c2ccc(F)cc2)CC1 (stereo unspecified)	-32	10µM*	-17%	0%	?	-22%
CC(C)(C)OC(=O)NCCCCCNC(=O)c1[nH]cnc1C(=O)N[C@@H](Cc1ccccc1)C(=O)OC(C)(C)C	.	.	18%	-19%	.	.
CN(C)CCNc1ncnc2c1ncn2[C@H]1CN(Cc2ccc(-c3ccccc3)cc2)C[C@@H](CO)O1	-31	.	.	.	.	.
O=C(O)C1CC=CCC1C(=O)NNc1ccccc1 (stereo unspecified)	-36	4%	2%	0%	10%	8%
COc1ccc(C2C(C(=O)NCC3CCCO3)c3cc(OC)c(OC)cc3C(=O)N2C)cc1OC (stereo unspecified)	73	-8%	3%	?	.	-4%
O=S(=O)(c1ccc(Br)s1)N1CCN(c2ccnc3cc(Cl)ccc23)CC1	-72*	?	?	-3%	?	-2%
Cn1cnnc1SCC(=O)Nc1ccc(OC(F)F)cc1	-32	13µM*	26%	3%	-4%	-8%
CC(=O)c1sc(C(=O)O)c(-c2ccco2)c1-c1ccco1	14	-25%	6%	-1%	24%	20µM*
CC(C)c1ccc(N2C(=O)NC(=O)/C(=C/c3cnc(-c4ccccc4)nc3)C2=O)cc1	24	29%	10%	8%	-4%	3.5µM*
CCc1c(C)c(C#N)c2nc3ccccc3n2c1Cl	.	?	?	-2%	-3%	11µM*
CC(=O)c1cc(-c2ccccc2)n(CC(=O)N2CCN(C3CCCC3)CC2)c1C	-8	?	2%	0%	-21%	40µM*
O=c1c2c(nc3n1CCS3)c1cc(F)ccc1n2Cc1cc(=O)n2cc(Cl)ccc2n1	.	?	-22%	0%	1.9µM*	-9%
COc1ccc(NC(=O)c2ccc(CN3CCc4ccccc4C3)cc2)c(OC)c1	23	-18%	?	10%	-12%	-9%
Cc1ccc(C)c(N2CCN(C(=O)C3CCCN(c4ncnc5c4nc4n5CCCCC4)C3)CC2)c1 (stereo unspecified)	-69*	9.3µM*	-16%	-11%	?	-20%
Cc1cccc(NC(=O)CN2CCN(C(=O)CN3C(=O)NC4(CC(C)CC(C)(C)C4)C3=O)CC2)c1C (stereo unspecified)	0	.	?	.	.	.
O=[N+]([O-])c1cccnc1N/N=C/c1ccccc1O	-97*	136%	?	-1%	261%	-3%
SMILES	HCMV antiviral	Pf growth 48h	HCV inh	SARS PLpro yeast	Pf growth 96h	Sm TGR block
COC(=O)CCC(NC(=O)c1cc(-c2ccc3c(c2)OCCO3)oc1C)C(=O)OC (stereo unspecified)	20	?	-25%	5%	26%	?
CCCn1c(SCC(=O)NC2CCCCC2)nnc1-c1cccnc1	-65*	0%	9%	2%	39%	1%
O=C1CCC/C1=c1\s/c(=C/c2cccnc2)c(=O)n1-c1ccccc1	-25	.	-28%	.	.	.
CCO[C@H]1OC(C(N)=O)=C[C@@H](C2CC2)[C@@H]1CCCO	.	.	19%	.	.	.
O=C(Cn1cnc2c(nnn2Cc2ccc(F)cc2)c1=O)NCc1ccccc1	-10	9.3µM*	8%	3%	-26%	3%
COc1cc(-c2nnc(SCC(=O)Nc3cccc(C#N)c3)o2)cc(OC)c1OC	-25	.	.	.	.	-15%
CCOC(=O)c1ccc(CN(Cc2ccc(F)cc2)S(=O)(=O)c2ccc(F)c(C(=O)Nc3c(C)cccc3C)c2)cc1	?	.	.	.	.	11%
CCCOC(=O)c1ccc(Oc2cn[nH]c2-c2ccc(OCC(=O)NN)cc2O)cc1	-37	?	-11%	1%	9.3µM*	5%
CCOC(=O)[C@@H](C)N(Cc1ccc(OC)cc1)S(=O)(=O)N(Cc1ccccc1)[C@H](C(=O)OC)C(C)C	-79*	10µM*	?	-5%	?	-8%
CCOc1ccc(Br)cc1CNCCSc1nnnn1-c1ccccc1	-5	.	.	.	.	8%
CCCCN(C(=O)c1oc2ccc(OCC)cc2c1C)c1c(N)n(CCCC)c(=O)[nH]c1=O	-23	?	-3%	5%	?	-1%
C(=N\Nc1nc2ccccc2[nH]1)/c1cccs1	40	2.9µM*	24%	-2%	2.6µM*	-17%
O=C(O)CCC/C=C\C[C@@H]1[C@@H](/C=C/[C@@H](O)COc2cccc(C(F)(F)F)c2)[C@H](O)C[C@@H]1O	.	-9%	.	.	0.95µM*	.
O=C(Nc1cc(Oc2ccccc2)cc([N+](=O)[O-])c1)C12CC3CC(C1)CC(n1cnc(Cl)n1)(C3)C2	47	?	10µM*	0%	?	8%
COc1ccc(Cl)cc1NC(=O)CC(C)c1ccccc1 (stereo unspecified)	-19	.	8.9µM*	-20%	.	2%
CCc1ccc(Nc2nc3ccccc3c(=O)s2)cc1	-15	-7%	13%	22%	-24%	-6%
CC(NC(=O)C(=O)Nc1c2c(nn1-c1ccccc1)CSC2)c1ccccc1 (stereo unspecified)	-22	.	.	.	.	3%
COc1cccc(C(=O)C2CN(C)CC2c2ccc(Cl)cc2)c1 (stereo unspecified)	-32	?	-1%	-1%	?	.
CCOC(=O)c1cccc(NC(=O)c2oc3c(c2C)-c2[nH]ncc2CC3)c1	59	.	.	.	.	-6%
CCN(c1ccc(NC(=O)COC(=O)CCc2cc(OC)c(OC)c(OC)c2)cc1)C(C)C	48	-11%	6%	-7%	12%	16%
C[C@@H](NC(=O)[C@@H]1CCCN1C(=O)[C@@H]1CCCN1C(=O)OC(C)(C)C)c1ccccc1	3	.	.	.	.	.
